Assay results reported in PubChem BioAssay (NCI).
The panel holds about 83,000 compounds, 20% with a hit somewhere; the sample as a whole holds those more often.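 A percent growth of 40 corresponds to 60% growth inhibition; 0 means no net growth; -100 means all cells died. Active threshold: below 10.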 Active and inactive are the calls of the source.

Key:
Test in all cases: NCI-60 one-dose screen, 48 h (100 = growth as untreated, 0 = no growth, -100 = all killed)
NCI-H23 lung = settings: 10 µM unless noted
NCI-H226 lung = settings: 10 µM unless noted
NCI-H322M lung = settings: 10 µM unless noted
HOP-62 NSCLC = settings: 10 µM unless noted
NCI-H460 lung = settings: 10 µM unless noted
HOP-92 NSCLC = settings: 10 µM unless noted
NCI-H522 lung = settings: 10 µM unless noted
A549/ATCC NSCLC = settings: 10 µM unless noted
786-0 renal = settings: 10 µM unless noted
COLO 205 colon = settings: 10 µM unless noted
DU-145 prostate = settings: 10 µM unless noted
K-562 leukemia = settings: 10 µM unless noted
MALME-3M melanoma = settings: 10 µM unless noted
MDA-MB-231 breast = settings: 10 µM unless noted
RXF 393 renal = settings: 10 µM unless noted
SF-268 CNS = settings: 10 µM unless noted
SF-295 CNS = settings: 10 µM unless noted
SF-539 CNS = settings: 10 µM unless noted
UACC-257 melanoma = settings: 10 µM
M14 melanoma = settings: 10 µM unless noted

Measured: growth

N#C/C(=C\c1ccc2ccccc2c1)C(=O)Nc1sc2c(c1C#N)CCC2
inactive: NCI-H23 lung 99.5% | NCI-H226 lung 94.1% | NCI-H322M lung 113% | HOP-62 NSCLC 106% | NCI-H460 lung 104% | HOP-92 NSCLC 81.4% | NCI-H522 lung 96.7% | A549/ATCC NSCLC 98.4% | 786-0 renal 99.6% | COLO 205 colon 115% | DU-145 prostate 103% | K-562 leukemia 96.2% | MALME-3M melanoma 116% | MDA-MB-231 breast 98.1% | RXF 393 renal 107% | SF-268 CNS 103% | SF-295 CNS 95.3% | SF-539 CNS 102% | UACC-257 melanoma 108% | M14 melanoma 106%

COc1ccc(C(=O)n2cc(C=O)c3ccccc32)cc1
inactive: NCI-H23 lung 101% | NCI-H226 lung 96.7% | NCI-H322M lung 95.2% | HOP-62 NSCLC 124% | NCI-H460 lung 110% | HOP-92 NSCLC 83.1% | NCI-H522 lung 98.6% | A549/ATCC NSCLC 98.6% | 786-0 renal 102% | COLO 205 colon 114% | DU-145 prostate 105% | K-562 leukemia 82.1% | MALME-3M melanoma 93.2% | MDA-MB-231 breast 91.8% | RXF 393 renal 106% | SF-268 CNS 92.5% | SF-295 CNS 99.6% | SF-539 CNS 89.2% | UACC-257 melanoma 103% | M14 melanoma 82.8%

CN1CCN(c2ccc(C(=O)Nc3cccc(-c4cn(-c5ccc(S(N)(=O)=O)cc5)nn4)c3)cc2C(F)(F)F)CC1
active: K-562 leukemia 9.33% | RXF 393 renal 6.63%
inactive: NCI-H23 lung 82.2% | NCI-H226 lung 96.8% | NCI-H322M lung 72% | HOP-62 NSCLC 85.7% | NCI-H460 lung 78.8% | HOP-92 NSCLC 56.4% | NCI-H522 lung 90.2% | A549/ATCC NSCLC 91.5% | 786-0 renal 52.5% | COLO 205 colon 85.3% | DU-145 prostate 92.5% | MALME-3M melanoma 71.4% | MDA-MB-231 breast 63.6% | SF-268 CNS 82.9% | SF-295 CNS 90.4% | SF-539 CNS 46.2% | UACC-257 melanoma 95.8% | M14 melanoma 82.2%

COc1ccc(NC(=O)[C@H](C)N)cc1C(=O)Nc1cccc(-c2cc(=O)c3c(OC)c(OC)c(OC)cc3o2)c1
active: HOP-92 NSCLC -4.58%
inactive: NCI-H23 lung 64.4% | NCI-H226 lung 67.2% | NCI-H322M lung 67.7% | HOP-62 NSCLC 67.3% | NCI-H460 lung 52.4% | NCI-H522 lung 82% | A549/ATCC NSCLC 76.5% | 786-0 renal 63.5% | COLO 205 colon 69.6% | DU-145 prostate 60.8% | K-562 leukemia 52.6% | MALME-3M melanoma 86.5% | MDA-MB-231 breast 62.3% | RXF 393 renal 71.9% | SF-268 CNS 66.6% | SF-295 CNS 64.6% | SF-539 CNS 71.9% | UACC-257 melanoma 109% | M14 melanoma 104%

C/C=C/C=C1\C[C@H]2CO[C@H](O2)C1=O
inactive: NCI-H23 lung 93.9% | NCI-H226 lung 94.9% | NCI-H322M lung 93.7% | HOP-62 NSCLC 96.9% | NCI-H460 lung 104% | HOP-92 NSCLC 96.4% | NCI-H522 lung 95.6% | A549/ATCC NSCLC 98.2% | 786-0 renal 102% | COLO 205 colon 117% | DU-145 prostate 106% | K-562 leukemia 56.8% | MALME-3M melanoma 102% | MDA-MB-231 breast 105% | RXF 393 renal 104% | SF-268 CNS 105% | SF-295 CNS 106% | SF-539 CNS 102% | UACC-257 melanoma 90.8% | M14 melanoma 85.4%

COc1ccc(NC2=C(Cl)C(=O)C(C)=C(C)C2=O)cc1
inactive: NCI-H23 lung 83.7% | NCI-H226 lung 99% | NCI-H322M lung 100% | HOP-62 NSCLC 95.6% | NCI-H460 lung 97.3% | NCI-H522 lung 85.6% | A549/ATCC NSCLC 98.3% | 786-0 renal 113% | COLO 205 colon 109% | DU-145 prostate 106% | MALME-3M melanoma 99.8% | RXF 393 renal 100% | SF-268 CNS 96% | SF-295 CNS 100% | SF-539 CNS 103% | UACC-257 melanoma 85.5% | M14 melanoma 95.5%
active: HOP-92 NSCLC -2.54% | K-562 leukemia 5.78% | MDA-MB-231 breast -15.1%

N/C(=N\c1nc2ccc([N+](=O)[O-])cc2s1)C(Cl)(Cl)Cl
active: DU-145 prostate 1.66%
inactive: NCI-H23 lung 91.3% | NCI-H226 lung 85.2% | NCI-H322M lung 10.5% | HOP-62 NSCLC 41.9% | NCI-H460 lung 14.3% | HOP-92 NSCLC 36.2% | NCI-H522 lung 85.3% | A549/ATCC NSCLC 26.5% | 786-0 renal 80.5% | COLO 205 colon 32% | K-562 leukemia 81.2% | MALME-3M melanoma 77.4% | MDA-MB-231 breast 63.1% | RXF 393 renal 44.3% | SF-268 CNS 71.3% | SF-295 CNS 19.6% | SF-539 CNS 63.5% | UACC-257 melanoma 85.1% | M14 melanoma 85.5%
